This passage reports inhibition results from PubChem BioAssay AID1220 (Sanford-Burnham Center for Chemical Genomics, 2008).

Screen size: about 190,000 compounds; about 1,300 (0.68%) were called active. For the sample, actives were picked, then their nearest neighbours and some compounds at random. Unmarked numbers belong to inactive results. Rule as the data show it: active = inhibition above about 50%; inactive = the rest.

In this test the target is Mannose-6-phosphate isomerase (Homo sapiens) (UniProt P34949). The test can be described thus: MPI inhibition at elevated mannose 6-phosphate – biochemical, fluorescence intensity, high mannose 6-phosphate, primary screen (AID 1220). The settings on record: recombinant PMI enzyme, coupled fluorescence intensity; at 20 µM; stronger effect = higher value.
Mannose-6-phosphate isomerase (Homo sapiens), sequence (P34949 whole entry, looked up): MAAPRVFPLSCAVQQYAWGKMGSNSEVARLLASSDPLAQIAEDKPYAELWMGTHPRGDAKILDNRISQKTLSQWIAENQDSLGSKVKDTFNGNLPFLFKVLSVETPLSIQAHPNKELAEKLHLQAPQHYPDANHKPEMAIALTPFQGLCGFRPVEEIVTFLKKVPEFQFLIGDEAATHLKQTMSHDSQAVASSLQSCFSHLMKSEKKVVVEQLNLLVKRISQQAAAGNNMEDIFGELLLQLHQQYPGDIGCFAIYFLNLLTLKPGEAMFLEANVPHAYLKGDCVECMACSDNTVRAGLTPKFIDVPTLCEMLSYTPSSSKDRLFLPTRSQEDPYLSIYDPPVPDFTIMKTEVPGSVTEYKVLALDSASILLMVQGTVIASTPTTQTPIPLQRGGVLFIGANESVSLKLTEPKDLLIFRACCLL
`COC(=O)Cc1c(C)c2ccc(OCC(=O)N(C)C)cc2oc1=O`: the inhibition (usually the relative decrease from the control value, in per cent) was -8.1%.
With `CCCCCCCCCS(=O)(=O)Nc1cc(C)ccn1` the figure was 7.7%.
In the case of `COC(=O)c1cccc(NC(=S)N2CCCCC2)c1`, the inhibition is -3.2%.
As for `CN(C)c1ccc(C=Nc2ccccc2)cc1`, the inhibition was -10.5%.
With `CCC1CCCCN1C(=O)c1c[nH]c2ccc(S(=O)(=O)N(C)c3ccc(Cl)cc3)cc2c1=O` (centres undefined), the inhibition was 1.6%.
With `COc1ccc(Nc2nc(C)c(-c3ccccc3)s2)cc1`, the inhibition was 6.2%.
Next, `O=C(COc1ccc(Br)cc1)NCCO`: 8.7%; `CCOc1ccccc1-c1c2cc(O)c(=O)cc-2oc2cc(O)c(O)cc12`: 42%.
Next, `COc1ccc(CCNc2ccc(S(=O)(=O)N3CCCC3)cc2[N+](=O)[O-])cc1`: -0.1%; `CCC(=Nc1ccc(N)cc1)C1=C(O)C(C(=O)OC)C(C)(C)CC1=O` (centres undefined): 53.8% (active); `O=[N+]([O-])c1ccccc1-c1ccc(C(=S)N2CCCC2)o1`: 18.9%.
Take `COc1ccc(NC(=O)c2cc(OC)c(OC)c(OC)c2)cn1`: the inhibition is 8.4%.
Next, `O=C(Cn1cnc2ccccc2c1=O)Nc1ccc2c(c1)OCCO2`: 52.9% (active); `Oc1ccc(/C=N/Nc2nc(N3CCCC3)nc(N3CCCC3)n2)cc1O`: 27%.
With `CC(=O)c1cc2c(C)c(C(=O)c3ccccc3)oc2cc1O` the figure was 8.2%; with `CCOC(=O)C1Sc2[nH]c(=O)sc2C(c2ccc(Cl)cc2)C1C(=O)OCC` (centres undefined), -88.8%.
As for `Oc1ccc(-c2cn3c(n2)SCC3)cc1`, the inhibition is -10.9%.
Next, `O=C(O)Cn1c2ccccc2c2ccccc21`: -2.4%; `CCOCCCN1CN(Cc2ccccc2)CNC1=S`: -6.2%.
Next, `O=C(NCc1ccccc1)C1=C[C@H](c2ccc3c(c2)OCO3)C[C@H](OCCCCO)O1`: 64.5% (active).
With `Oc1c(C(Nc2nccs2)c2ccc(C(F)(F)F)cc2)ccc2cccnc12` (centres undefined) the figure was 24.5%; with `CC1CCC(C(C)C)C(OCC[N+](C)(C)C)C1` (centres undefined), 8.9%; with `C/C(CC(=O)Nc1ccc(Cl)c(C(F)(F)F)c1)=N\NC(=O)c1cc2ccccc2cc1O`, -5.7%.
Consider `Cc1ccc(C)c(N2CCN(C(=S)Nc3ccc4nc(N5CCN(C)CC5)cc(C)c4c3)CC2)c1`, for which the inhibition is 24.4%.
With `S=C(Nc1ccc2nccnc2c1)N1CCOCC1` the figure was 69.2% (active); with `CC(C)CCNC(=S)Nc1ccccc1F`, -14.2%; with `Cc1cccc(N)c1-c1c(C)cccc1N`, 5.8%.
With `CCOC(=O)C1Sc2ccccc2NC1=O` (centres undefined) the figure was 36.5%.
Next, `Oc1ccc(-c2cn3c(n2)SCC3)cc1O`: 53.1% (active); `COc1ccc(Cn2c(SCc3ccc(C)cc3)nc3cc(OC)c(OC)cc3c2=N)cc1Cl`: 1.9%; `Cn1cc(C=O)c2ccccc21`: 8.2%.
On to `Cc1nc2ccccc2nc(C)c1=NO`, for which the inhibition was 54.2% (active).
With `CCN(CC)S(=O)(=O)c1cccc(C(=O)N/N=C/c2ccc(OC)c(O)c2)c1`, the inhibition was 6.1%.
With `CCOc1cc(N2CCOCC2)c(OCC)cc1NC(=O)Cc1ccc(OC)c(OC)c1` the figure was 53.1% (active); with `COc1ccc(CNS(=O)(=O)NCc2ccc(C)cc2)cc1`, -7.2%; with `Nc1ncc(Br)cc1N=Cc1ccccc1`, 24.6%.
With `Cc1ccc(C(=O)NNC(=O)c2cccc(S(=O)(=O)N3CCN(c4ccccc4)CC3)c2)cc1` the figure was 5.6%.
With `CC1(C)CC(CC(=O)O)(c2ccc(F)cc2)CCO1` (centres undefined) the figure was 3%; with `O=C1CCC(/C=C/c2ccccc2)=NN1Cc1ccc(F)cc1`, -0.5%.
Turning to `COc1ccc(C(=O)/C=C2\NCC3c4ccccc4CCN3C2=O)cc1` (centres undefined), the inhibition is -140%.
Turning to `CCN(CC)c1ccc(C=Nc2cc(C)ccc2C)c(O)c1`, the inhibition is 58.3% (active).
Next, `CCOc1ccc(-c2nc(C#N)c(NCC(C)C)o2)cc1`: -0.5%; `O=C(CSc1ccc2nnc(-c3ccccc3)n2n1)NCc1ccc2c(c1)OCO2`: 2.7%.
`Cc1nc2sccn2c1-c1csc(NCc2ccccc2)n1`: the inhibition is 34.1%.
With `COc1ccc(C(=O)Nc2cccc(C(C)=O)c2)c(OC)c1OC` the figure was 8.1%; with `O=C(CCOc1ccccc1)Nc1cccc([N+](=O)[O-])c1`, -0.7%.
Next, `CCOC(=O)Cc1c(C)c2c(O)cc(O)cc2oc1=O`: 33.5%.
Consider `CCn1c(SCC(=O)N/N=C/C(C)=C/c2ccco2)nnc1-c1ccccc1`, for which the inhibition is 43.3%.
`CC1=C(C#N)c2nc(N)c(C#N)c(C)c2/C1=C\c1ccc(C)cc1`: the inhibition is -35.8%.
As for `CCN(CC)P(=O)(Nc1ccccc1Br)c1ccc(N(C)C)cc1NC(=O)c1ccco1` (centres undefined), the inhibition was 16.4%.
On to `COC(=O)c1ccc(NC(=S)NC(=O)c2c(Cl)cnn2C)cc1`, for which the inhibition was -3.2%.
For `CCOC(=O)CN1C(=O)S/C(=C/c2ccc(N3CCCCC3)o2)C1=O`, the inhibition is 24.1%.
For `CC(C)(C)NC(=O)C(c1ccc(OCC(N)=O)cc1)N(C(=O)c1cccnc1)C1CC1` (centres undefined), the inhibition was -7.4%.
Next, `O=S(=O)(Nc1ccc(N2CCOCC2)cc1)c1ccc(Cl)s1`: -4.9%; `Cc1cc(C2=NNC(=NCCc3ccccc3)SC2)c(C)n1CC1CCCO1` (centres undefined): -32.7%.
Consider `CCC(C)NCCOCCOc1ccc(C)cc1Br` (centres undefined), for which the inhibition was 0.7%.
Next, `O=C(O)COc1ccc(/C=N/n2cnc3scc(-c4cccs4)c3c2=O)cc1`: -8.8%; `COc1ccc(O)c(C=Nc2cc(C)on2)c1`: 23.9%.
With `COc1ccc(/C=C(\C#N)C(=O)c2c(C)[nH]c3ccccc23)cc1OC` the figure was 8.5%; with `COc1ccc(CNCC(O)(c2ccc(Cl)cc2)c2ccc(Cl)cc2)cc1`, 0%.
Next, `O=C(Cn1nc(C(F)(F)F)c2c1CCC2)NCc1ccc(Cl)cc1`: -8.7%.
Turning to `COc1cc(C2C(C#N)=C(C)NC3=C2C(=O)CC(C)(C)C3)ccc1OCCO` (centres undefined), the inhibition is 5.4%.
Next, `CN(c1ccccc1)S(=O)(=O)c1cccc(C(=O)OCC(=O)NCCCN2CCCC2=O)c1`: -7.4%; `COc1ccc2[nH]c(=O)c(CN(C(=O)C3CCCO3)c3ccc(C)cc3)cc2c1` (centres undefined): 50% (active); `Nc1cc(=O)[nH]c(SCc2nnc(-c3ccccc3)o2)n1`: -0.3%.
Take `O=C1c2cccc3c(O)ccc(c23)C(=O)N1Cc1ccccc1`: the inhibition is 7.6%.
Regarding `Cc1ccc(-n2c(=O)c3ccccc3n(CC(=O)NCc3ccco3)c2=O)cc1`, the inhibition was -5.8%.
Regarding `Nc1ccc2c(c1)C/C(=C/c1ccco1)C2=O`, the inhibition was -39.6%.
Turning to `CCOC(=O)N/N=C/c1ccc(N(CC)CC)cc1O`, the inhibition is 53.3% (active).
In the case of `COc1ccc(NC(=S)Nc2ccc3snnc3c2)cc1`, the inhibition is 54.2% (active).
Next, `COC(=O)C(CCSC)NC(=O)CNS(=O)(=O)c1ccc(Br)cc1` (centres undefined): -7.6%; `COc1cc(C=C2C(=O)c3ccccc3C2=O)cc(OC)c1OC`: -22.9%; `Cc1ccc(C2NC(=O)NC3=C2CCc2ccccc23)cc1` (centres undefined): 40.5%.
Next, `O=C(O)CCCNc1cc(N2CCC3(CC2)OCCO3)c2noc3c2c1C(=O)c1ccccc1-3`: 54.1% (active); `COc1ccc(N=Cc2sc(O)c3ccccc23)cc1`: 8.8%; `Cc1cccc(N2CSC3=C(C#N)C(c4ccc(C)o4)CC(=O)N3C2)c1` (centres undefined): -1.2%.
Next, `CC1(C)CC(=O)CC(C2(O)C(=O)N(Cc3ccccc3)c3ccccc32)O1` (centres undefined): 0.6%.
For `CC12CN3CC(C)(CN(C1)C3c1ccc3ccccc3c1O)C2=O` (centres undefined), the inhibition is 53.1% (active).
On to `Cc1ccc(-c2cc(-c3ccccc3)nc(Cl)n2)cc1`, for which the inhibition is 12.5%.
With `COc1cc2c(cc1OC)C1=C(C#N)CN(C3CCCCC3)CN1CC2` the figure was 32.8%; with `Cc1nc(NCC2CC2)c2nnn(Cc3ccccc3)c2n1`, 59.2% (active).
`CCN(CC)C(=O)COC(=O)c1cc(-c2ccc(OC)cc2)nc2ccccc12`: the inhibition is 7%.
With `CCOc1ccccc1CNc1ccc(O)cc1` the figure was 59.4% (active).
For `Cc1cc(O)ccc1N/C=C1\CCCC1=O`, the inhibition was 54.1% (active).
With `CC(/C=C1\SC(=S)N(NC(=O)c2ccc(O)cc2)C1=O)=C\c1ccccc1` the figure was 23.4%; with `COc1cc(CN2CCN(C(=O)CC(C)C)CC2)cc(OC)c1OC`, -4.9%.
Next, `N#C/C(=C/c1ccc(N2CCOCC2)o1)c1ccc(Cl)cc1`: 42.5%; `CCOCCNC(=O)c1ccc2c3c(cccc13)CC2`: -8.4%; `O=[N+]([O-])c1ccc(O)c(/C=N/Nc2ccccn2)c1`: -20.1%.
On to `Cc1cccc(OCCOCCN2CCNCC2)c1C`, for which the inhibition was -5%.
Next, `Oc1ccc(/C=N\Nc2cc(N3CCOCC3)nc(N3CCOCC3)n2)c(O)c1`: 61.1% (active); `CC12CN3CC(C)(CN(C1)C3c1c[nH]c3ccccc13)C2=O` (centres undefined): 3.5%; `Cc1cc(C)c2ccc(C)[n+]([O-])c2c1O`: -26.8%.
With `COC(=O)c1ccc(/C=N/NC(=O)CNc2cccc(C)c2)cc1` the figure was 9.8%.
With `COc1cc(C2CC(=O)NC3=C2C(=O)CC(C)(C)C3)cc(OC)c1O` (centres undefined) the figure was 54.4% (active); with `CCCCC(=O)NC1(C(F)(F)F)C(=O)N(Cc2ccco2)C(C)=C1C(=O)OC` (centres undefined), 2.6%; with `Cc1oc2c(c1C(=O)O)C(=O)c1ccccc1C2=O`, -9.6%.
Turning to `CC(C)C(=O)NC(c1cccs1)c1cc([N+](=O)[O-])c2cccnc2c1O` (centres undefined), the inhibition is 46.5%.
Regarding `O=C(c1ccc2c3c(cccc13)CC2)C1CCCN(Cc2ccncc2)C1` (centres undefined), the inhibition was -2.1%.
